PubChem BioAssay AID651820 (National Center for Advancing Translational Sciences (NCATS), 2012)
Among all 340,000 compounds or so, about 12,000 (3.5%) were called active. Not shown: some 18% with an inconclusive outcome. Calls come from the whole dose curve; as a rule, active = well fitted inhibition curve with a large enough effect; inconclusive = small, poorly fitted or top-dose-only effect, or another doubt; inactive = no such curve, though single readings can be large or run the other way. Only a selection was taken, and actives are over-represented in it overall.

Assay: qHTS Assay for Inhibitors of Hepatitis C Virus (HCV)
Conditions: Huh7.5.1 HCVcc-Cre infection, luciferase reporter, 44 h; series mostly up to 41.8 µM; activity change, negative = inhibition: at the top concentration
Outline: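 Cells (1,000/well) were plated 4 h before compound, then infected with HCVcc-Cre virus (~0.5 moi). After 44 h further culture, infection was read as luciferase luminescence following a 15 min substrate incubation at room temperature.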
% is set by controls: 0 for no effect and ±100 for the full control effect; potency is the fitted concentration of half-maximal effect.

Structure (SMILES) | activity change, negative = inhibition | Potency
CCCCn1c(N)c(N(CC(C)C)C(=O)CSc2ccc([N+](=O)[O-])cc2)c(=O)[nH]c1=O | 0.648% (inactive) | 
COc1cc(C(=S)NCc2ccccc2)cc(Br)c1O | -13.2% (inactive) | 
CCOC(=O)c1c(-c2ccccc2)oc2ccc(OC(=O)N(C)C)cc12 |  | 10 µM (active)
N#C/C(=C1\CCCN1)c1nc(-c2ccccc2)cs1 |  | 6.31 µM (active)
CC1(C)CC[C@@]2(C(=O)O)C(C1)C1=CCC3[C@@]4(C)CC[C@H](O)C(C)(C)C4CC[C@@]3(C)[C@]1(C)C[C@H]2O (some centres not stated) | 16.8% (inactive) | 
Cc1nn(C)c(Oc2ccc(Cl)cc2)c1C=O | -11.1% (inactive) | 
Brc1ccc(OCCn2ccnc2)cc1 | 18.5% (inactive) | 
O=C(Nc1ccc(N2C(=O)c3cccc4cccc(c34)C2=O)cc1)c1ccc(N2CCCCC2)c([N+](=O)[O-])c1 | 1.73% (inactive) | 
Cc1cc(OCCCCOc2ccc(C#N)cc2)ccc1[N+](=O)[O-] |  | 8.91 µM (active)
COc1ccc2c(c1)C(=O)Nc1cc(Cl)ccc1N2 | -25.5% (inactive) | 
CCN([C@H](CO)C(C)C)S(=O)(=O)c1ccccc1Br | 0.83% (inactive) | 
COc1ccc(OCC(O)CN(C)C(=O)C(C)Oc2ccccc2)cc1 (configuration not stated) | 7.61% (inactive) | 
CSc1ccccc1C(=O)OCC(=O)N1CCN(C(C)=O)CC1 | 5.57% (inactive) | 
Cc1ccc(NC(=O)CN(C)C(=O)c2cccc(S(=O)(=O)N3CCCC3)c2)cc1 | 3.18% (inactive) | 
Clc1ccc(Nc2ncnc3c2nnn3Cc2ccccc2)cc1 | 2.81% (inactive) | 
COCCCn1c(SCC(=O)Nc2oc(C)c3c(C)n[nH]c(=O)c23)nc2sc3c(c2c1=O)CCC3 | 6.64% (inactive) | 
COc1ccc(CN2CCC(n3nccc3NC(=O)CCCc3ccccc3)CC2)cc1C |  | 10 µM (active)
Cc1cccc(N2CCN(c3ccc(C(N)=O)cc3[N+](=O)[O-])CC2)c1C | 22.1% (inactive) | 
CN(C)c1nc(Nc2ccc(Cl)c(Cl)c2)nc(N(C)C)n1 | -6.29% (inactive) | 
Cc1ccccc1Nc1nnc(C)c(=O)[nH]1 | 5.21% (inactive) | 
CCN(CC(=O)Nc1c(F)cccc1F)C(=O)Cc1cccs1 | 5.83% (inactive) | 
CCCCn1c(SCC(=O)NCCc2ccc(OC)c(OC)c2)nc2c1c(=O)n(C)c(=O)n2C | -4.19% (inactive) | 
Cc1ccc(S(=O)(=O)NCCC(=O)NC2CCN(Cc3ccccc3)CC2)cc1 | -7.73% (inactive) | 

Structure (SMILES) | activity change, negative = inhibition | Potency
COc1ccccc1C(=O)NCC(=O)NCCSc1ccc(Br)cc1 | 31.4% (inactive) | 
O=C(CNc1ccccc1N1CCCC1=O)Nc1cc(Cl)ccc1-n1cncn1 | 0.824% (inactive) | 
CCN(CC)CCNC(=O)c1sc2ncn(CC(=O)Nc3ccc(C)c(Cl)c3)c(=O)c2c1C |  | 8.91 µM (active)
Cc1ccc(S(=O)(=O)N2CCN(C)CC2)cc1 | 19.8% (inactive) | 
O=C(c1ccc(Cl)nc1)N1CCN(S(=O)(=O)c2ccc3c(c2)OCCO3)CC1 | -7.42% (inactive) | 
CN(C)C(=O)N=NC(=O)N(C)C | 2.13% (inactive) | 
CC1CCCN(C(=O)c2cc(-c3ccco3)nc3ccccc23)C1 (configuration not stated) | 0.714% (inactive) | 
Cc1cccn2c(=O)c3cc(C#N)c(=NC(=O)c4cccnc4)n(CC4CCCO4)c3nc12 (configuration not stated) | 2.8% (inactive) | 
CC(NC(=O)COC(=O)c1ccc2ccccc2n1)c1ccccc1 (configuration not stated) | 14.5% (inactive) | 
Cn1c(N)cc(=O)n(C)c1=S | 12% (inactive) | 
O=C(Nc1ccc(N2CCN(C(=O)C3CC3)CC2)cc1)c1cccs1 | -3.63% (inactive) | 
CCc1cccc(C)c1NS(=O)(=O)c1cc(Br)cnc1N |  | 11.2 µM (active)
O=C(COC(=O)c1ccc2ncsc2c1)Nc1ccc(Cl)cc1 | 7.39% (inactive) | 
COc1ccc(-c2c(-c3cc(OC)cc(OC)c3)n(C)c3ccc(-c4ccn[nH]4)cc23)cc1 |  | 11.2 µM (active)
CCOc1ccc(-c2nc(N)ncc2-c2ccccc2OC)c(O)c1 | -9.58% (inactive) | 
COc1cc(OC)cc(C(=O)NNC(=O)CCOc2ccccc2OC)c1 | 13.4% (inactive) | 
CSc1ccc(S(=O)(=O)NC2CCCCC2)cc1 | 15.8% (inactive) | 
COc1cc(CNC2CCCC2)c(Br)cc1OCc1ccccc1 |  | 5.62 µM (active)
Cc1cc(N2CCN(c3ccccc3)CC2)nc(N2CCOCC2)n1 | -27.5% (inactive) | 
CCCC(=O)N1CCN(c2nnc(-c3ccc(C)cc3)c3ccccc23)CC1 |  | 12.6 µM (active)
COc1cccc(C(=O)N2CCC(n3nccc3NC(=O)C3CCOC3)CC2)c1 (configuration not stated) | 16.5% (inactive) | 
Cc1ccc(Br)c(NS(=O)(=O)c2cccc(C(=O)N3CCNC(=O)C3)c2)c1 | 21% (inactive) | 
COC(=O)c1ccc(COc2ccc(/C=C/C(=O)c3ccc(OC)c(CSCC(=O)O)c3)cc2OC)cc1 | -18.3% (inactive) | 

Structure (SMILES) | activity change, negative = inhibition | Potency
CCCN(C(=O)COC(=O)CNS(=O)(=O)c1ccc(NC(C)=O)cc1)C1CCS(=O)(=O)C1 (configuration not stated) | 18.2% (inactive) | 
O=C(COC(=O)CNS(=O)(=O)c1ccc(F)c(F)c1F)NC1CCCC1 | 14.1% (inactive) | 
O=C(NCc1cccnc1)c1cc(S(=O)(=O)N2CCOCC2)c(Cl)cc1Cl | 10.9% (inactive) | 
CC(C)CN(C(=O)COC(=O)c1ccc2ccccc2c1)c1c(N)n(Cc2ccccc2)c(=O)[nH]c1=O | -2.77% (inactive) | 
COc1cc(C(=O)N2CCN(S(=O)(=O)c3ccc(C(C)C)cc3)CC2)ccc1OCC(=O)N1CCOCC1 | 19.6% (inactive) | 
CCn1c(NCCc2ccc(OC)c(OC)c2)nc2c1c(=O)n(C)c(=O)n2C |  | 11.2 µM (active)
COCC(C)NCc1cc(Br)ccc1OC (configuration not stated) | 25.2% (inactive) | 
Cc1ccc(C(=O)NCCNC(=O)c2cnccn2)cc1 | 4.04% (inactive) | 
CC(NC(=O)c1ccccc1SCC(=O)N1CCCC1)c1ccccc1 (configuration not stated) | 22.8% (inactive) | 
CC(C)(C)C(=O)Nc1cccc(-c2ccc[nH]2)n1 | -21% (inactive) | 
CC(C)(C)OC(=O)N/N=C/c1cn(-c2ccccc2)nc1-c1cccnc1 | -16.7% (inactive) | 
Nc1nc(NCCCN2CCOCC2)nc(Nc2ccccc2)c1[N+](=O)[O-] | -9.65% (inactive) | 
COc1cc2c(cc1OC)CN(C(C)C(=O)Nc1cccc(S(=O)(=O)N3CCOCC3)c1)CC2 (configuration not stated) | -7.17% (inactive) | 
COc1ccc(C2=NN(C(=O)CSc3nnnn3C)C(c3ccco3)C2)cc1 (configuration not stated) | 0.807% (inactive) | 
COCCCNC(=O)/C=C/c1ccc(OCc2c(F)cccc2Cl)cc1 | -5.61% (inactive) | 
CC(C)(C)OC(=O)NNc1c2ccccc2nc2ccccc12 |  | 2.82 µM (active)
COc1ccc(S(=O)(=O)NC(C)C(=O)N2CCCCCC2)cc1 (configuration not stated) | 4.24% (inactive) | 
CCc1ccc(Nc2n[n+](-c3ccccc3)c(-c3cccc(Cl)c3Cl)s2)cc1 |  | 10 µM (active)
O=C(COC(=O)c1cnccn1)Nc1ccc(Cl)cc1C(F)(F)F | 4.23% (inactive) | 
CC(=O)Nc1ccc(NC(=O)CSc2ncnc3c2cnn3Cc2ccccc2)cc1 | -2.76% (inactive) | 
Cc1ccc(C(=O)c2ccc(N3CCN(C)CC3)c([N+](=O)[O-])c2)cc1 |  | 10 µM (active)
